Experimental data from the supplement of paper PMC6555819.

Experiments:
Test in all cases: PBM binding z-score (relative to random genomic background probes); higher = stronger binding; sequences stand for … in GC…GCGATTGACAGCGTAGAATGAAGG
[1] = tested on: FXR:RXRa (NR concentration 270 nM, RXRa partner concentration 90 nM)
Method in brief: (§1)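 Custom Agilent 4×180K protein-binding microarrays carried double-stranded probes. Their 34-nt variable regions held direct-repeat seeds, single-nucleotide variants, half-site ablations and random human genomic background sequences. Arrays were incubated 1 h with ligand-free nuclear receptor dimers in PBS pH 7.4, 2% milk, 0.02% Triton X-100, 1 mM DTT, 0.2 mg/mL BSA and 0.4 mg/ml salmon testes DNA. Antibodies against each partner (one per run) detected binding, and scanned fluorescence was regression-normalized. Binding z-scores use random background probes as reference.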

[2] = tested on: LXRa:RXRa (NR concentration 270 nM, RXRa partner concentration 90 nM)
Method in brief: as §1

[3] = tested on: LXRa homodimer (NR concentration 270 nM)
Method in brief: as §1

[4] = tested on: LXRb:RXRa (NR concentration 270 nM, RXRa partner concentration 90 nM)
Method in brief: as §1

[5] = tested on: LXRb homodimer (NR concentration 270 nM)
Method in brief: as §1

[6] = tested on: PPARa:RXRa (NR concentration 270 nM, RXRa partner concentration 90 nM)
Method in brief: as §1

[7] = tested on: PPARg:RXRa (NR concentration 180 nM, RXRa partner concentration 90 nM)
Method in brief: as §1

[8] = tested on: PPARg:RXRa 270nM:90nM, anti-RXR (NR concentration 270 nM, RXRa partner concentration 90 nM)
Method in brief: as §1

[9] = tested on: PPARg:RXRa 30nM:10nM, anti-RXR (NR concentration 30 nM, RXRa partner concentration 10 nM)
Method in brief: as §1

[10] = tested on: PPARg:RXRa 90nM:30nM, anti-RXR (NR concentration 90 nM, RXRa partner concentration 30 nM)
Method in brief: as §1

[11] = tested on: PPARg:RXRa DBDmut IVT, anti-RXR (DBD mutation: RXRa K156A/R161A, NR concentration 270 nM, RXRa partner concentration 90 nM)
Method in brief: as §1

[12] = tested on: PPARg:RXRa IVT, anti-PPARg (NR concentration 270 nM, RXRa partner concentration 90 nM)
Method in brief: as §1

[13] = tested on: PPARg DBDmut:RXRa IVT, anti-PPARg (DBD mutation: PPARg1 K132A/R137A, NR concentration 270 nM, RXRa partner concentration 90 nM)
Method in brief: as §1

[14] = tested on: PPARg DBDmut IVT, anti-PPARg (DBD mutation: PPARg1 K132A/R137A, NR concentration 270 nM)
Method in brief: as §1

[15] = tested on: PPARg homodimer (NR concentration 180 nM)
Method in brief: as §1

[16] = tested on: PXR:RXRa (NR concentration 270 nM, RXRa partner concentration 90 nM)
Method in brief: as §1

[17] = tested on: PXR homodimer (NR concentration 270 nM)
Method in brief: as §1

[18] = tested on: RARa:RXR (NR concentration 270 nM, RXRa partner concentration 90 nM)
Method in brief: as §1

[19] = tested on: RARa homodimer (NR concentration 270 nM)
Method in brief: as §1

[20] = tested on: RARb:RXRa (NR concentration 270 nM, RXRa partner concentration 90 nM)
Method in brief: as §1

Sequence | PBM binding z-score [1] | PBM binding z-score [2] | PBM binding z-score [3] | PBM binding z-score [4] | PBM binding z-score [5] | PBM binding z-score [6] | PBM binding z-score [7] | PBM binding z-score [8] | PBM binding z-score [9] | PBM binding z-score [10] | PBM binding z-score [11] | PBM binding z-score [12] | PBM binding z-score [13] | PBM binding z-score [14] | PBM binding z-score [15] | PBM binding z-score [16] | PBM binding z-score [17] | PBM binding z-score [18] | PBM binding z-score [19] | PBM binding z-score [20]
ATATGTTGGTTACATCCGGGTCATTCAGGCTATG | 1.39 | 1.84 | 0.976 | 2.03 | 1.13 | 2.43 | 1.07 | 1.17 | 0.492 | 0.873 | 1.41 | 2.24 | 1.25 | 1.54 | 1.46 | 2.51 | 1.42 | 2.55 | 1.23 | 1.62
CATACTGGGCCATCAGGTCATTGATATCAACGTT | 1.86 | 1.46 | 1.4 | 1.75 | 0.36 | 2.86 | 2.91 | 3.57 | 1.42 | 2.43 | 4.24 | 4.71 | 0.816 | 1.18 | 1.3 | 1.99 | 0.876 | 2.16 | 0.345 | 2.25
TGAATGAGGTTATAGGATCAGGGAACGTTGCAAA | 1.98 | 1.6 | -0.459 | 1.39 | -0.108 | 3.28 | 2.06 | 2.51 | 1.15 | 2.08 | 1.16 | 2.21 | 0.833 | -0.0124 | 0.65 | 1.05 | 0.148 | 1.82 | 0.469 | 1.48
CGTCCTAGGTCAGAGAGGTCAGTGAATGCCGAGT | 3.96 | 3.93 | 2.32 | 3.09 | -0.0595 | 3.75 | 2.04 | 3.12 | 0.277 | 1.95 | 2.86 | 3.03 | -0.901 | -1.15 | 5.14 | 4.85 | 8.52 | 4.68 | 2.45 | 4.4
TCATATAGGTAAATGCTAGGTGAAAGACCGATCT | 1.17 | 1.12 | 0.232 | 0.72 | -0.0647 | 1.48 | 1.22 | 2.38 | 3.79 | 2.96 | 3.73 | 2.45 | 1.16 | 1.31 | 1.02 | 0.594 | 0.174 | 0.931 | 0.867 | 0.44
ATCTCTAGGTAAAGTTTAGTGAAAGATCGATAGA | 0.0185 | 0.132 | -0.104 | 0.124 | 0.703 | 0.485 | 0.873 | 1.36 | 0.722 | 1.25 | 2.35 | 1.77 | 1.78 | 1.51 | 0.509 | 0.187 | 0.339 | -0.0938 | 1.15 | 0.584
ACTTACGAGTCAACGAGGTTATAGCACGCGTATA | 0.899 | 1.12 | 0.413 | 1.26 | 0.307 | 1.73 | 0.967 | 0.553 | 0.564 | 0.254 | -0.235 | 0.267 | 1.03 | 0.64 | 0.175 | 1.51 | 0.513 | 1.68 | -0.00172 | 0.738
CCTTACGGGTCACTGACAGGTTATAGCATTTGGA | 5.52 | 4.15 | 0.472 | 3.5 | 0.111 | 5.06 | 4.48 | 4.67 | 1.53 | 3.39 | 3.49 | 3.75 | 0.989 | 0.078 | 3.59 | 3.81 | -0.141 | 4.92 | 1.13 | 4.02
ACTATTAGTTGACTTAGGGCGACCGATACGACGC | 0.233 | -0.0475 | -0.0351 | -0.0198 | 0.794 | -0.104 | 0.88 | 0.00253 | 0.295 | 0.183 | 0.407 | 0.174 | 1.73 | 1.51 | 0.828 | -0.0513 | 0.0652 | 0.194 | 0.515 | 0.512
TGAATGAGGTTAAAGATCAGGGACCGTGGCGTCG | 2.75 | 2.5 | -0.345 | 1.45 | 0.253 | 4.71 | 5.75 | 6.16 | 5.21 | 6.9 | 1.93 | 3.65 | 0.741 | 0.491 | 1.52 | 1.94 | -0.23 | 2.91 | 0.149 | 1.96
CCTAACGGGTCACGAGGTTATAGCACGACGAGCG | 6.1 | 4.05 | 0.263 | 3.54 | -0.146 | 5.76 | 6.41 | 5.88 | 2.76 | 4.48 | 3.39 | 4.94 | 1.47 | 0.866 | 2.3 | 4.45 | 0.408 | 5.55 | 1.42 | 4.27
ATCTCTAGGTAAGATTCAGTTCAGTGAAGAACGC | 0.354 | 0.48 | 0.604 | 0.249 | 0.778 | 0.179 | -0.128 | 0.299 | 0.045 | 0.492 | 0.989 | 0.954 | 0.543 | 0.745 | 0.75 | 0.994 | 1.17 | 0.657 | 1.15 | 0.123
ATCTCTAGGTAATAAGTTCAGTGAAAGAGAGGAC | 0.945 | 1.09 | 0.832 | 0.701 | 1.15 | 1.51 | 1.69 | 2.39 | 1.36 | 2.07 | 2.07 | 2.06 | 1.58 | 1.43 | 1.52 | 1.7 | 2.13 | 0.943 | 1.54 | 1.83
ACTTACGGGTCAACGATGTTATAGCACGCGTATA | 6.28 | 4.04 | 0.405 | 3.64 | 0.787 | 5.53 | 4.83 | 5.13 | 2.07 | 3.75 | 3.44 | 3.78 | 1.72 | 1.54 | 2.59 | 3.49 | 0.444 | 4.41 | 0.951 | 4.09
